Source: PubChem BioAssay (NCI)
Compounds without any hit were thinned out: in the full panel of roughly 83,000, 20% have a hit.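 Method: cells in 96-well plates; compound added at one concentration; 48 h incubation; percent growth measured; values under 10 scored active.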 Active and inactive are the calls of the source.

Tested on: MDA-MB-468 breast
Assay: NCI-60 one-dose screen, 48 h (100 = growth as untreated, 0 = no growth, -100 = all killed)
Details: 10 µM unless noted

Row | SMILES | growth
1 | CCn1c(SC)nnc1-c1cc2c([nH]c3ccccc32)c(-c2cccc(O)c2)n1 | -12.6% (active)
2 | c1ccc(-c2ccc3c(c2)C2(CCNCC2)CN3)cc1 | 106% (inactive)
3 | COc1cc(-c2nn(C(=O)NCCN3CCN(C)CC3)cc2-c2ccncc2)ccc1Cl | 60.9% (inactive)
4 | CC(=O)OCC1OC(n2cnc3c(=S)nc(N)[nH]c32)C(OC(C)=O)C1OC(C)=O (centres undefined) | 68.5% (inactive)
5 | O=C(CSc1nnc(-c2ccc(NC(=O)c3cccnc3)cc2)o1)Nc1cccc(Br)c1 | 97.3% (inactive)
6 | CCN(CC)C(=O)CCCCCn1c2ccccc2c2c3c(c4c5ccccc5[nH]c4c21)C(=O)N(O)C3=O | 51.5% (inactive)
7 | CCC(C)Nc1ccc(NC(C)CC)cc1 (centres undefined) | 8.07% (active)
8 | N[C@@H](CO)C(=O)O | 103% (inactive)
9 | Cc1ccc(S(=O)(=O)N(C)CCCCCC(=O)O)cc1 | 108% (inactive)
10 | CN=C(N)N/N=C(\C)c1ccc2c(c1)Cc1cc(/C(C)=N/NC(N)=NC)ccc1-2 | -90.7% (active)
11 | C=C1C(=O)O[C@H]2[C@H]1CC/C(COC(=O)CCCCC(=O)OC/C1=C/CC[C@@]3(C)O[C@H]3[C@H]3OC(=O)C(=C)[C@@H]3CC1)=C\CC[C@@]1(C)O[C@@H]21 | 45.5% (inactive)
12 | COCCn1c(Nc2ccc(C(=O)NO)cc2)nc2ccccc21 | 63.7% (inactive)
13 | O=C1/C(=C/c2ccccc2[N+](=O)[O-])Oc2ccc(O)cc21 | 20.3% (inactive)
14 | CC(=O)N(N=O)c1ccc([N+](=O)[O-])cc1Cl | 29.7% (inactive)
15 | CCN(CCC#N)c1ccccc1 | 118% (inactive)
16 | COc1ccc(C(O)c2cc3c(N)c(C(=O)Nc4cccc(Cl)c4C)sc3nc2C)cc1 (centres undefined) | 8.74% (active)
17 | Cc1cc(CSc2ccccc2C(=O)N2CC=C(c3ccccc3)CC2)on1 | 94.2% (inactive)
18 | CN(C)Cc1ccccn1 | 105% (inactive)
19 | C/C=C(/C)C(=O)OC1C=C(CO)C(=O)C(OC(=O)/C(C)=C\C)C1C(C)C (centres undefined) | -50.9% (active)
20 | COc1ccc(NS(=O)(=O)c2ccc(-c3cnc(C4CC4)o3)cc2)cc1 | 12.5% (inactive)

Row | SMILES | growth
21 | COc1cc2nc(-c3ccc(C(F)(F)F)cc3)cc(OCCCNCC3CCCO3)c2cc1OC (centres undefined) | 14.2% (inactive)
22 | OB1OCc2cc(/C=C/c3cccc(C(F)(F)F)c3)ccc21 | 5.08% (active)
23 | O=S(=O)(Nc1cc(Cl)cc(Cl)c1)c1ccc(-c2cnc(C3CC3)o2)cc1 | 2.06% (active)
24 | Nc1ccn(C2CC(N)C(CO)O2)c(=O)n1 (centres undefined) | 101% (inactive)
25 | COC(=O)/C=C1/SC(=Nc2ccc([N+](=O)[O-])cc2)N(CCc2c[nH]c3ccc(O)cc23)C1=O | 56.8% (inactive)
26 | CC(=O)NC(C)(C)C(=O)N1CCC[C@H]1C(=O)NC(C)(C)C(=O)N[C@@H](C)C(=O)NC(C)(C)C(=O)N[C@@H](C)C(=O)N[C@@H](CCC(N)=O)C(=O)NC(C)(C)C(=O)N[C@H](C(=O)NC(C)(C)C(=O)NCC(=O)N[C@@H](CC(C)C)C(=O)NC(C)(C)C(=O)N1CCC[C@H]1C(=O)N[C@H](C(=O)NC(C)(C)C(=O)NC(C)(C)C(=O)N[C@@H](CCC(N)=O)C(=O)N[C@@H](CCC(N)=O)C(=O)N[C@H](CO)Cc1ccccc1)C(C)C)C(C)C | 3.71% [4.25 µM] (active)
27 | C=C1CCC2C3(C)COC(c4ccc(NC(C)=O)cc4)OC3CCC2(C)C1C/C=C1/C(=O)OCC1O (centres undefined) | 19.3% (inactive)
28 | O=C(Nc1cccc(Cl)c1)Nc1ncc(CCNc2ncnc3ccsc23)s1 | 6.87% (active)
29 | Nc1cccc(NC(=O)C(=O)Nc2cccc(N)c2)c1 | 117% (inactive)
30 | Nc1ncnc2c1ncn2C1OC(CO)C2OC21 (centres undefined) | 93.5% (inactive)
31 | COc1ccc(-n2nc(C(=O)Nc3ccc(F)cc3)nc2-c2cc(OC)c(OC)c(OC)c2)cc1 | 91.9% (inactive)
32 | COC(=O)c1ccc(C)cc1 | 105% (inactive)
33 | COc1ccc(C2C=C(c3ccc(N)cc3)N=C3SC=CN32)cc1OC (centres undefined) | 101% (inactive)
34 | CNC1=C([N+](=O)[O-])C(c2ccc(OC)cc2)C(C#N)=C(c2cccs2)O1 (centres undefined) | 117% (inactive)
35 | CC(C)(C)C(=O)/C=C/c1ccc([N+](=O)[O-])cc1 | 45.5% (inactive)
36 | COc1ccc(/C=C(\C#N)c2cc3ccccc3[nH]2)cc1 | 17.7% (inactive)
37 | C/C(=N\O)c1ccc(NC(=O)CSc2nnc(-c3cc(-c4ccc(S(N)(=O)=O)cc4)nc4ccccc34)n2-c2ccccc2)cc1 | 63.1% (inactive)
38 | CCN(CC)c1ccc(/C=N/NC(=O)Cc2ccc(Nc3ccnc(C(F)(F)F)c3)cc2)c(O)c1 | 26.1% (inactive)
39 | NCCCOc1cc(Cl)ccc1NC(=O)c1cc2ccccc2cc1OCCCN | -85.3% (active)
